The whole screen tested about 360,000 compounds, of which about 8,200 (2.3%) were called active. This excerpt belongs to a sample that is enriched for actives. Unmarked numbers belong to inactive results. No stated cut-off is given here; in the data, active means inhibition above about 27%; inactive means the rest.
These compounds were tested against Fructose-bisphosphate aldolase (Mycobacterium tuberculosis (strain ATCC 25618 / H37Rv)) (UniProt P9WQA3) (assay: M. tuberculosis aldolase activity blockers – biochemical, fluorescence, strain H37Rv, primary screen (AID 588726;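 further: 0% = vehicle and 100% = reference inhibitor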)). Settings: purified M. tuberculosis FBA, fluorescence read-out, at 1 µM, active compounds read high.
Fructose-bisphosphate aldolase (Mycobacterium tuberculosis (strain ATCC 25618 / H37Rv)), sequence (P9WQA3 whole entry, looked up): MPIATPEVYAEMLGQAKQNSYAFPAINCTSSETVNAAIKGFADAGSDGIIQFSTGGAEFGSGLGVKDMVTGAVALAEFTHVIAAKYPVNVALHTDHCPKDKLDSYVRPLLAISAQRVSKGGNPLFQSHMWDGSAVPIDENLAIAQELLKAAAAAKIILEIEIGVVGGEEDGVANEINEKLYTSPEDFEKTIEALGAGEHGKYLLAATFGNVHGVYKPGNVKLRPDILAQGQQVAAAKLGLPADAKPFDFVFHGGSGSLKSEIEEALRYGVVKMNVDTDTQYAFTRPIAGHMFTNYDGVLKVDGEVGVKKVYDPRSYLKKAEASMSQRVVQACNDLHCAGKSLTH
Work on `CC(=O)N1CCN(S(=O)(=O)c2ccc(C)c([N+](=O)[O-])c2)C1C(C)C` (configuration not stated) yielded an inhibition of -1.36%. `CC(=O)c1cccc(NC(=O)C2CCCN(S(=O)(=O)c3cccc4nonc34)C2)c1` (configuration not stated) was tested, and the inhibition was 5.88%. `COc1ccccc1N(C)S(=O)(=O)c1ccc(C(=O)N2CCC(C(N)=O)CC2)cc1` gave an inhibition of 2.31%. `CCc1ccccc1NC(=O)CCOc1ccccc1` was tested, and the inhibition was 0.8%. For `CC(=O)N1C(=O)C2(Nc3ccccc3N2)c2ccccc21`, the inhibition was 6.98%. For `Cc1cc(C)cc(Oc2nc3c(C)cccn3c(=O)c2/C=C(\C#N)C(=O)NC2CCS(=O)(=O)C2)c1` (configuration not stated), the inhibition was 16.1%. `CCOC(=O)c1c(-c2ccccc2)oc2ccc(OC(=O)N(C)C)cc12` was tested, and the inhibition was 38.7% (active). `O=C(NCCCN1CCCC1=O)C(=O)NCC1OCCN1S(=O)(=O)c1ccc(Br)cc1` (configuration not stated) showed an inhibition of 6.34%. In the case of `CS(=O)(=O)N(CC(O)Cn1c2ccccc2c2ccccc21)c1cccc2ccccc12` (configuration not stated), the inhibition is reported as -2.35%. Compound `COc1cc(C(=O)NC2CCN(C)CC2)ccc1Nc1ncc2c(n1)N(C1CCC(O)CC1)CCC(=O)N2C` (configuration not stated) has an inhibition of 1.68%. Work on `N#CC(C#N)=CN=c1ccn(Cc2ccc(Cl)cc2Cl)cc1` yielded an inhibition of -0.58%. `CN=C1C=C/C(=N/N=c2\ccn(O)cc2C)C=C1C` was tested, and the inhibition was -28.4%. For `COc1cc(OC)cc(C(=O)N[C@H](C(=O)Nc2nc3ccccc3[nH]2)C(C)C)c1`, the inhibition was -0.55%. With `Cc1sc2nc(-c3ccccc3F)oc(=O)c2c1C` the inhibition was -0.79%. In the case of `CCN1CCN(C(=O)c2cc3cc4ccc(OC)cc4nc3s2)CC1`, the inhibition is reported as 43.9% (active). For `COc1cccc(-c2coc3cc4oc(=O)c(CC(=O)O)c(C)c4cc23)c1`, the inhibition was 6.49%. In the case of `CCOC(=O)Cc1c(C)nc2c(C#N)c(C)nn2c1C`, the inhibition is reported as 46.4% (active). `O=C(COc1ccc(Cl)cc1)NCc1nnc(SCC(=O)NCC2CCCO2)o1` (configuration not stated) was tested, and the inhibition was 5.04%. Work on `Cc1cc(C)nc(Nc2n[nH]c(-c3ccccc3N)n2)n1` yielded an inhibition of 15.2%. For `CC(C)c1ccc(C(=O)OC2CCOC2=O)cc1` (configuration not stated), the inhibition was -2.02%. For `CCOc1c2ccc(C(=O)NC3CCCc4ccccc43)cc2nn1CC` (configuration not stated), the inhibition was 42.8% (active). `COc1ccc(N(C(=O)c2snc(C(N)=O)c2N)C(C(=O)NC2CCCC2)c2ccc(C)o2)c(OC)c1` (configuration not stated) was tested, and the inhibition was 2.34%. For `CCc1ccc(OCC(=O)OC(C)C(=O)NC2CC2)cc1` (configuration not stated), the inhibition was -0.68%. For `O=C(CSc1nnc(-c2ccco2)o1)NCC(=O)c1ccccc1`, the inhibition was -1.17%. Work on `Cc1ccc(CCn2c3c(c4ccccc42)CN(C)CC3)cn1` yielded an inhibition of 4.44%. `CC/C(=C\c1ccc(Cl)cc1)c1ccncc1` gave an inhibition of -2.63%. `COc1cccc(NC(=O)CN(C)C(=O)Cc2ccc(Cl)cc2Cl)c1` showed an inhibition of -2.96%. `Cc1ccc(NC(=O)Cc2nc(COC(=O)C(C)NS(=O)(=O)c3ccc(C)cc3)cs2)cc1` (configuration not stated) gave an inhibition of 3.71%. With `Cc1ccc(-n2c(=O)c(C#N)cc3c(=O)n4ccccc4nc32)cc1C` the inhibition was 67% (active). With `S=C(NC1CCCCC1)NN1CCOCC1` the inhibition was -5.42%. In the case of `Cc1noc(C)c1C(=O)NCCc1ccc(S(N)(=O)=O)cc1`, the inhibition is reported as 0.56%. `COC(=O)[C@H]1C[C@H](OC(=O)NCc2ccccc2)[C@@]2(O)CN(S(=O)(=O)c3ccc(C)cc3)CC2[C@H]1C(=O)OC` (some centres not stated) showed an inhibition of 0.56%. `COCCNc1nc(-n2nc(C)cc2C)nc2sc3c(c12)CCCC3` was tested, and the inhibition was 35.2% (active). `CC1CCCC(NC(=O)c2cc(-c3ccncc3)nc3ccccc23)C1C` (configuration not stated) gave an inhibition of 4%. `COc1ccc(-c2oc3ncn(Cc4ccco4)c(=N)c3c2-c2ccc(OC)cc2)cc1` showed an inhibition of 7.98%. With `O=C(O)c1cccc(S(=O)(=O)N2CC=C(c3ccccc3)CC2)c1` the inhibition was 0.87%. `N#CC1(C#N)C(C(=O)C23CC4CC(CC(C4)C2)C3)C12CCOCC2` (configuration not stated) showed an inhibition of 1.25%. In the case of `CC(C)=CCCC1(C)C=Cc2c(ccc3c2[nH]c2cc(O)c(C)cc23)O1` (configuration not stated), the inhibition is reported as -3.09%. Compound `C=CCN1CN(S(=O)(=O)c2ccc(OC)cc2)c2nc3ccccc3nc21` has an inhibition of 6.64%. With `Cc1cccc(C(=O)C(O)(c2ccccc2)C2CCCCC2=O)c1` (configuration not stated) the inhibition was 3.06%. `CCNc1nc(Oc2ccc(C(=O)OC)cc2)nc(N2CCOCC2)n1` gave an inhibition of 0.39%. With `Nc1nc2n(n1)C(c1ccco1)CC(c1ccc(Cl)c(Cl)c1)N2` (configuration not stated) the inhibition was 30.1% (active). `COC(=O)CCNC(=O)c1ccc2[nH]c(C)c(C)c2c1` showed an inhibition of 4.35%. `O=C(NCCN1CCOCC1)c1cc(Sc2cccc(Cl)c2)nc2ccccc12` was tested, and the inhibition was -0.13%. Compound `Cc1cccc(NC(=O)c2ccc3c(=O)n(CC4CCCO4)c(=S)[nH]c3c2)c1` (configuration not stated) has an inhibition of -2.72%. With `CCOc1ccc(-c2noc(CCC(=O)NC3CCCC3)n2)cc1OC` the inhibition was 1.23%. Work on `Cc1cc(=O)oc2c(C)c(OCC(=O)N3CCN(Cc4ccc5c(c4)OCO5)CC3)ccc12` yielded an inhibition of 20.6%. For `Cc1cc(C)c2c(NC(=O)C3CC3)nn(C)c2n1`, the inhibition was 46.1% (active). With `CC(C)CN(C(=O)CSc1ncnc2sccc12)C1CCS(=O)(=O)C1` (configuration not stated) the inhibition was 2.25%. Work on `COc1ccc(C2=Nc3cc(C)ccc3OC2)cc1` yielded an inhibition of 17.7%. `CCCS(=O)(=O)Nc1ccc(-c2cn3c(n2)SCC3)cc1` gave an inhibition of 0.71%. `Cc1ccc(NC(=O)c2cccnc2C(=O)Nc2ccc(C)cc2)cc1` gave an inhibition of 4.35%. With `Cc1cc(C)c(-c2c(O)c3ccccc3n(C)c2=O)c(C)c1` the inhibition was 62.7% (active). Work on `Cc1cc(C)cc(Oc2c(C(F)(F)F)oc3cc(OCC(=O)O)ccc3c2=O)c1` yielded an inhibition of -1.51%. `CNc1ccc(SC#N)cc1` gave an inhibition of 2.17%. In the case of `O=C(Cn1cnc([N+](=O)[O-])n1)NCCc1ccccc1`, the inhibition is reported as 0.01%. Work on `CCCCn1c(N)c(N(CCOC)C(=O)CSCC(=O)Nc2cccc(C)c2)c(=O)[nH]c1=O` yielded an inhibition of -1.91%. In the case of `C=CCNC(=O)c1ccc2c3n(nc2c1)-c1ccc(C)cc1CO3`, the inhibition is reported as 46.8% (active). `COc1ccc(CNC(=O)c2ccc3oc(C(C)C)nc3c2)cc1` showed an inhibition of 0.16%. With `O=C(CSc1ncn[nH]1)Nc1nc2c(F)c(F)c(F)cc2s1` the inhibition was 0.81%. `Cc1ccc(S(=O)(=O)c2nc(NCCCn3ccnc3)sc2Cl)cc1` gave an inhibition of 0.32%. `CC(C)CC(=O)N=C1SC2CS(=O)(=O)CC2N1CCc1ccccc1` (configuration not stated) gave an inhibition of -1.54%.

From PubChem BioAssay AID588726 (The Scripps Research Institute Molecular Screening Center, 2011)
